The results in this text go back to PubChem BioAssay (NCI).

Test systems include DU-145 prostate; K-562 leukemia; MALME-3M melanoma; MDA-MB-231 breast; RXF 393 renal; SF-268 CNS; SF-295 CNS; SF-539 CNS; UACC-257 melanoma; M14 melanoma; HCT-15 colon; HT29 colon; SNB-75 CNS; SNB-19 CNS; U251 CNS; PC-3 prostate; SK-MEL-5 melanoma; UACC-62 melanoma; LOX IMVI melanoma; SK-MEL-28 melanoma.
What all share (experiment): NCI-60 one-dose screen, 48 h (100 = growth as untreated, 0 = no growth, -100 = all killed)
What all share (conditions): 10 µM unless noted

The panel holds about 83,000 compounds, 20% with a hit somewhere; the sample as a whole holds those more often.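 Method: cells in 96-well plates; compound added at one concentration; 48 h incubation; percent growth measured; values under 10 scored active.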 Values without a mark were called inactive. The source made the active and inactive calls.

Regarding `Cc1cc2nc(C(Cl)Cl)nc(-c3ccc(S(=O)(=O)N(C)C)cc3)n2n1`, the growth in the test on DU-145 prostate was 45.1%; with K-562 leukemia, 14.1%; with MALME-3M melanoma, 17.3%; in the test on MDA-MB-231 breast it was 12.6%; in the test on RXF 393 renal, 59.5%; in the test with SF-268 CNS, 67.6%. The growth in the test with SF-295 CNS is 66.3%; in the test with SF-539 CNS it was 69.4%; in the test on UACC-257 melanoma, 87%; in the test with M14 melanoma it was 37.1%; in the test on HCT-15 colon it was 5.58% (active); in the test on HT29 colon, 18%. For the same molecule, the growth in the test with SNB-75 CNS was 55.5%; in the test on SNB-19 CNS, 58.4%; in the test on U251 CNS it was 39.2%; with PC-3 prostate, 67.4%; in the test on SK-MEL-5 melanoma, 80.3%; in the test with UACC-62 melanoma, 68.5%. For the same molecule, the growth in the test on LOX IMVI melanoma was 17.7%; with SK-MEL-28 melanoma it was 59.3%.
`CN1CCN(Cc2ccc(NC(=O)c3cncc(C#Cc4cnc5ccc(NCCO)nn45)c3)cc2C(F)(F)F)CC1`: the growth in the test on DU-145 prostate was -2.12% (active); with K-562 leukemia, 5.38% (active); in the test with MALME-3M melanoma it was -69.7% (active); in the test with MDA-MB-231 breast, 1.53% (active); in the test with RXF 393 renal it was -74.3% (active); in the test on SF-268 CNS it was -40.9% (active). Further, the growth was 16.6% in the test on SF-295 CNS; -74.4% (active) in the test on SF-539 CNS; -6.58% (active) with UACC-257 melanoma; -70.9% (active) in the test with M14 melanoma; 33.2% in the test on HCT-15 colon; -28% (active) with HT29 colon. For the same molecule, the growth in the test with SNB-75 CNS is -90.5% (active); with SNB-19 CNS, 0.946% (active); in the test on U251 CNS, -19.6% (active); in the test on PC-3 prostate, 3.35% (active); with SK-MEL-5 melanoma, -22.2% (active); with UACC-62 melanoma, -32.7% (active). The growth in the test with LOX IMVI melanoma is -87.8% (active); with SK-MEL-28 melanoma, -24.4% (active).
Consider `N#C/C(=C\c1cccc2c1OCO2)C(=O)Nc1sc2c(c1C#N)CCCC2`, for which the growth with DU-145 prostate is 111%; in the test on K-562 leukemia, 104%; in the test on MALME-3M melanoma, 105%; in the test with MDA-MB-231 breast it was 95.6%; in the test on RXF 393 renal, 123%; in the test on SF-268 CNS, 103%. Further, the growth in the test on SF-295 CNS is 97.2%; with SF-539 CNS, 97%; in the test with UACC-257 melanoma it was 110%; in the test with M14 melanoma it was 97.5%; in the test with HCT-15 colon, 102%; in the test with HT29 colon it was 124%. For the same molecule, the growth in the test with SNB-75 CNS was 102%; with SNB-19 CNS it was 95.4%; in the test with U251 CNS, 96.9%; in the test with PC-3 prostate it was 109%; with SK-MEL-5 melanoma it was 101%; in the test on UACC-62 melanoma, 90.8%. Moreover, the growth in the test with LOX IMVI melanoma was 104%; in the test with SK-MEL-28 melanoma, 102%.
Turning to `CC(C)NC(=O)c1cc(-c2ccc(NC(=O)Nc3ccc(F)c(C(F)(F)F)c3)cc2)nc2cccnc12`, the growth was 100% in the test on DU-145 prostate; 84.2% in the test with K-562 leukemia; 123% in the test with MALME-3M melanoma; 92.3% in the test with MDA-MB-231 breast; 81.9% with RXF 393 renal; 92% in the test on SF-268 CNS. In addition, the growth with SF-295 CNS was 86.2%; in the test with SF-539 CNS, 90.3%; in the test on UACC-257 melanoma, 101%; in the test with M14 melanoma it was 92.3%; with HCT-15 colon, 89.7%; in the test with HT29 colon it was 91%. The growth is 80% with SNB-75 CNS; 93.6% in the test on SNB-19 CNS; 87.8% with U251 CNS; 84.2% in the test with PC-3 prostate; 93.2% with SK-MEL-5 melanoma; 97% with UACC-62 melanoma. Further, the growth with LOX IMVI melanoma is 88.8%; with SK-MEL-28 melanoma, 100%.
Turning to `C#Cc1nc(C(=O)NCCCCCCC(=O)NO)cs1`, the growth with DU-145 prostate is -51.1% (active); in the test with K-562 leukemia, 5.86% (active); with MALME-3M melanoma, -61% (active); in the test with MDA-MB-231 breast, -71.8% (active); in the test with RXF 393 renal it was -78.7% (active); with SF-268 CNS, 2.01% (active). The growth was -2.7% (active) in the test on SF-295 CNS; -80.1% (active) in the test on SF-539 CNS; 23% in the test with UACC-257 melanoma; 16.6% with M14 melanoma; 41.3% in the test on HCT-15 colon; 5.53% (active) in the test with HT29 colon. Also, the growth in the test with SNB-75 CNS is -65.2% (active); in the test with SNB-19 CNS it was 30.6%; in the test with U251 CNS, 6.04% (active); with PC-3 prostate, 14.3%; in the test with SK-MEL-5 melanoma, -55.9% (active); in the test with UACC-62 melanoma it was -63.1% (active). Moreover, the growth with LOX IMVI melanoma is -84.6% (active); with SK-MEL-28 melanoma, -53.1% (active).
`CC(=O)c1c([Si](C)(C)C)c2cc(C#N)ccn2c1C(=O)c1ccc(Br)cc1`: the growth is 99.9% with DU-145 prostate; 82.4% in the test with K-562 leukemia; 92.9% in the test on MALME-3M melanoma; 85.4% in the test with MDA-MB-231 breast; 78.5% with RXF 393 renal; 79.1% in the test on SF-268 CNS. Besides, the growth is 90.9% in the test on SF-295 CNS; 95.5% in the test on SF-539 CNS; 101% in the test on UACC-257 melanoma; 97.4% with M14 melanoma; 85.1% in the test on HCT-15 colon; 67.8% in the test on HT29 colon. Further, the growth with SNB-75 CNS is 95.1%; in the test with SNB-19 CNS it was 86.9%; in the test with U251 CNS, 93.2%; in the test with PC-3 prostate, 76%; in the test on SK-MEL-5 melanoma it was 91.2%; with UACC-62 melanoma, 74.9%. For the same molecule, the growth with LOX IMVI melanoma was 99.6%; in the test on SK-MEL-28 melanoma it was 92.1%.
For `Cc1ccc(NC2=C(Cl)C(=O)c3nc(C)ccc3C2=O)c(C)c1`, the growth in the test with DU-145 prostate was -1.93% (active); with K-562 leukemia, 2.95% (active); in the test with MALME-3M melanoma, 13.9%; in the test with MDA-MB-231 breast it was 11.9%; in the test on RXF 393 renal it was 31.1%; in the test on SF-268 CNS, 24.8%. The growth with SF-295 CNS is -29.9% (active); in the test on SF-539 CNS, -61.9% (active); in the test with UACC-257 melanoma, -80.6% (active); in the test with M14 melanoma, -58.3% (active); in the test with HCT-15 colon, -57.7% (active); with HT29 colon it was 80.5%. Besides, the growth with SNB-75 CNS is 87.9%; in the test on SNB-19 CNS, 30.5%; with U251 CNS, 22.6%; in the test on PC-3 prostate, 22.6%; in the test on SK-MEL-5 melanoma, -50.2% (active); in the test with UACC-62 melanoma, 18.5%. The growth is -29.2% (active) in the test with LOX IMVI melanoma and 30.9% with SK-MEL-28 melanoma.
